MITF inh = blocks MITF activity. inhibition, % (concentration not given with the values). AID 2240. 37,000 compounds, 0.28% hits. TRPM1 promoter luciferase, luminescence, 24 h; in the data active = inhibition above about 85%; inconclusive = no clear call, values can overlap the other calls; inactive = below about 68%;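 also: human melanocyte line stably carrying TRPM1 promoter luciferase reporter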
NOMO-1 viab = STK33 inhibitor candidate reducing NOMO-1 cell viability. inhibition, % (no concentration beside the values). 37,000 compounds, 7.5% hits. NOMO-1 AML viability, CellTiter-Glo luminescence, 72 h; in the data active = inhibition above about 80%; inconclusive = no clear call, values can overlap the other calls
Hedgehog inh = blocks Sonic Hedgehog signaling; inhibition, % (concentration not given with the values); Shh-LIGHT2 Gli-luciferase reporter, 30 h; 22,000 compounds, 2.1% hits;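 active = mean inhibition across valid replicates above about 65%, limit read from the data; inconclusive = mean under the limit, yet half or more replicates past it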;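 also: pathway switched on by Shh-conditioned medium diluted 1 in 25 in low serum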
Active calls of the source: *; ? = inconclusive; nt = no result shown. Only some compounds are listed: those with a hit (about 7.8% of all), similar ones and a draw of the others.

SMILES	MITF inh	NOMO-1 viab	Hedgehog inh
CC(C(=O)Nc1ccc(Cl)cc1C(=O)c1ccccc1)N1C(=O)C2C3C=CC(C3)C2C1=O (stereo not drawn)	19	36	nt
C=C[C@@]12CN(C)[C@H]3[C@H]1[C@@]1(C(=O)Nc4ccccc41)C1CC2[C@@H]3CO1	-20	-2	-91
C=C(C)[C@@H]1[C@H]2OC(=O)[C@@H]1[C@]1(O)C[C@H]3O[C@]34C(=O)O[C@H]2[C@]14C	-4	20	-52
CCOC(=O)c1c(C)n(C(C)C)c2ccc(OC(=O)c3ccccc3)cc12	12	5	-14
CC(=O)NC1C(OC2OC(CC(O)C3OC(n4ccc(=O)[nH]c4=O)C(O)C3O)C(O)C(O)C2NC(=O)/C=C/CCCCCCCCCC(C)C)OC(CO)C(O)C1O (stereo not drawn)	60	108*	108*
O=C1CSC(c2ccccc2Cl)c2cc(Cl)ccc2N1 (stereo not drawn)	23	50	48
Clc1ccc(C(c2ccc(Cl)cc2)C(Cl)(Cl)Cl)cc1	0	12	0
O=c1cccc2n1CC1CNC[C@H]2C1	-4	4	-11
CC1=C2C[C@H]3[C@@H](CC=C4C[C@@H](O)CC[C@@]43C)[C@@H]2CC[C@]12O[C@@H]1C[C@H](C)CN[C@H]1[C@H]2C	11	55	89*
CC(C)[C@]12O[C@H]1[C@@H]1O[C@]13[C@]1(O[C@H]1C[C@H]1C4=C(CC[C@@]13C)C(=O)OC4)[C@@H]2O	74	114*	29
CN(C)Cc1c[nH]c2ccccc12	11	16	?
C/C=C(\C)C(=O)OC1C(C)=C2C(C1OC(=O)CCCCCCC)C(C)(OC(C)=O)CC(OC(=O)CCC)C1(O)C2OC(=O)C1(C)O (stereo not drawn)	51	120*	101*
COc1ccc2c(c1OC)CN1CCc3cc4c(cc3C1C2)OCO4 (stereo not drawn)	3	15	-18
Cc1cc(C(F)F)n2nc(C(=O)Nc3ccc4c(C(F)(F)F)cc(=O)oc4c3)nc2n1	-17	13	nt
CC(=O)c1cccc(NC(=O)CSC2c3ccccc3-c3ccccc32)c1	5	38	nt
CC(=O)O[C@H]1CC[C@]2(C=O)[C@H]3CC[C@]4(C)[C@@H](C5=CC(=O)OC5)CC[C@]4(O)[C@@H]3CC[C@]2(O)C1	45	124*	4
COC(=O)c1c(C)n(CCCOC(C)C)c2c1cc(O)c1ccccc12	13	4	nt
C/C=C(\C)[C@H](O)[C@H](C)/C=C(C)/C=C/C/C(C)=C/Cc1[nH]c(OC)c(OC)c(=O)c1C	96*	99*	55
CCNC(=S)N1CCN(CC(=O)Nc2ccc(Cl)cc2C(=O)c2ccccc2)CC1	-2	4	nt
CCC1C2CC[N+]3([O-])CCC4(C(=C2C(=O)OC)Nc2c(OC)cccc24)C13 (stereo not drawn)	10	18	6
C=C1[C@]23C(=O)O[C@@H](C)[C@]2(O)C(=O)O[C@@]1(C)[C@H](OC(C)=O)C1=C(C)[C@@]2(C=CC(=O)OC2(C)C)CCC13C (stereo partly drawn)	-13	13	10
CC[C@H]1CN2CC[C@H]1C[C@@H]2[C@@H](O)c1ccnc2ccc(OC)cc12	-4	23	17
COc1cc2c3c(c1OC)-c1c(ccc(O)c1O)CC3N(C)CC2 (stereo not drawn)	0	35	-10
C/C=C(/C)C(=O)O[C@H]1C(C)=C2[C@H]([C@@H]1OC(=O)CCCCCCC)[C@@](C)(OC(C)=O)C[C@H](OC(=O)CCC)[C@@]1(O)[C@H]2OC(=O)[C@@]1(C)O	105*	122*	103*
COC(=O)c1cc2c(cn1)[nH]c1ccccc12	1	41	-48
SMILES	MITF inh	NOMO-1 viab	Hedgehog inh
O=C(CCl)c1cc(Br)c(Br)s1	11	99*	-33
CCC1CC2CC3(C(=O)OC)c4[nH]c5ccc(OC)cc5c4CCN(C2=O)C13 (stereo not drawn)	9	31	1
CC(=O)OCC(=O)[C@H]1CC[C@H]2[C@@H]3CC[C@H]4C[C@H](O)CC[C@]4(C)[C@H]3C(=O)C[C@]12C	16	23	-54
CCCCc1ccc(C(=O)O)nc1	-19	5	-8
COc1ccc2c(c[n+](C)c3c4cc5c(cc4ccc23)OCO5)c1OC	72	142*	-9
CCN(CC)P1(=O)OC(C)(C)CC1(C)O (stereo not drawn)	-11	12	-18
COC1=CC(=O)O[C@@H](/C=C/c2ccccc2)C1	-52	34	-66
CCOC(=O)c1cc(C(C)(C)C)nc(OC(=O)N(C)C)c1C#N	0	101*	27
CC[C@H]1CN2CC[C@H]1C[C@H]2[C@H](O)c1ccnc2ccc(OC)cc12	5	4	2
CC(C)N(C(=O)CCl)c1ccccc1	14	111*	71*
COC[C@H]1OC(=O)c2coc3c2[C@@]1(C)C1=C(C3=O)[C@@H]2CCC(=O)[C@@]2(C)C[C@H]1OC(C)=O	39	90*	-12
C[C@H]1CC[C@@H]2[C@@H](C)[C@H]3[C@H](C[C@H]4[C@@H]5CC=C6CC(O[C@@H]7O[C@H](CO)[C@@H](O)[C@H](O[C@@H]8O[C@H](CO)[C@@H](O)[C@H](O)[C@H]8O)[C@@H]7O[C@@H]7O[C@@H](C)[C@H](O)[C@@H](O)[C@H]7O)CC[C@]6(C)[C@H]5CC[C@]34C)N2C1 (stereo partly drawn)	52	110*	25
CO[C@H]1[C@@H](O)[C@@H](C)O[C@@H](OC2CCC3(C)C(CC[C@@H]4[C@@H]3CCC3(C)C(C5=CC(=O)OC5)C(O)CC43O)C2)[C@@H]1O (stereo partly drawn)	19	121*	-10
C[C@@H]1O[C@@H](O[C@H]2C[C@@H](O)[C@]3(CO)C4C(CC[C@]3(O)C2)[C@@]2(O)CC[C@H](C3=CC(=O)OC3)[C@@]2(C)C[C@H]4O)[C@H](O)[C@H](O)[C@H]1O (stereo partly drawn)	7	107*	-16
CC(=O)Oc1ccc(/C=C/c2cc(OC(C)=O)cc(OC(C)=O)c2)cc1	84	88*	-13
CCOC(=O)c1cc2c(cn1)[nH]c1ccccc12	-4	18	-119
N#Cc1c(Cl)cccc1Cl	-29	-22	-15
CCc1cccc(C)c1N(C(=O)CCl)C(C)COC (stereo not drawn)	3	14	-61
OCC1OC(n2cnc3cc(Cl)c(Cl)cc32)[C@@H](O)[C@H]1O (stereo partly drawn)	-5	40	56
O=C(O)C1C2CCC(O2)C1C(=O)NCCc1ccccc1 (stereo not drawn)	32	69	nt
CC1(C)C(=O)C=C[C@@]2(C)C1C[C@@H](O)[C@]1(C)C2CC[C@@]2(C)[C@H](c3ccoc3)OC(=O)[C@H]3O[C@]321 (stereo partly drawn)	19	24	10
Cc1ccc(NC(=O)c2cc(C)n(C(C)(C)C)n2)cc1	-25	6	-182
COC(=O)C1C2c3ccccc3C(c3ccccc32)C1C(=O)OC (stereo not drawn)	-26	4	-25
O=c1[nH]c2ccccc2n1C1CCN(CCCC(c2ccc(F)cc2)c2ccc(F)cc2)CC1	56	116*	73*
O=C(O)C1C2CCC(O2)C1C(=O)Nc1ccc(Cl)cc1 (stereo not drawn)	13	42	nt
CN1C[C@H](CNC(=O)OCc2ccccc2)C[C@@H]2c3cccc4c3c(cn4C)C[C@H]21	15	104*	50
CC1C/C=C/C2C3OC3(C)C(C)C3C(Cc4ccccc4)NC(=O)C23OC(=O)O/C=C/C(C)(O)C1=O (stereo not drawn)	41	93*	44
CCCSP(=O)(OCC)SCCC	0	-4	-44
C[C@@H]1CCC/C=C/[C@H]2C[C@@H](O)C[C@@H]2[C@@H](O)/C=C\C(=O)O1	87*	108*	101*

Bioassay records (PubChem BioAssay)
